What was measured:
Experiment in all cases: protein binding microarray; high values mean tight binding
Conditions in all cases: dsDNA, one strand shown
RELARELA (p65 homodimer) = RELARELA (p65 homodimer) (Homo sapiens, UniProt Q04206 1-307)
p50p50 homodimer = p50p50 homodimer (Homo sapiens, UniProt P19838 7-356)
p52p52 homodimer = biological target: T1, p52p52 homodimer (Homo sapiens, UniProt Q00653 4-332)
T1 sequence: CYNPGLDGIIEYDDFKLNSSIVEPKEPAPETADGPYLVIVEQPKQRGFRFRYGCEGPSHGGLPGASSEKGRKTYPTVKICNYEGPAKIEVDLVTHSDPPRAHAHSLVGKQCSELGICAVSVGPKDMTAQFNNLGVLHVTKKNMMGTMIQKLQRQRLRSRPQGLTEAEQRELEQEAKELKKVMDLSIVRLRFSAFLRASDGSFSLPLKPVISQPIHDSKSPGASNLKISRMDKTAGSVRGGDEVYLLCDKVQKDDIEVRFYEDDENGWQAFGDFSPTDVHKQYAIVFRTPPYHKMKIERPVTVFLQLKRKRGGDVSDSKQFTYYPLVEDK

[1] = biological target: RELA (p65) subunit of heterodimer;p50 subunit (Homo sapiens;Homo sapiens, UniProt Q04206;P19838 1-307;7-356)
[2] = biological target: RELA (p65) subunit of heterodimer;p52 subunit (Homo sapiens;Homo sapiens, UniProt Q04206;Q00653 1-307;4-332)
RELB subunit;p50 subunit = RELB subunit;p50 subunit (Homo sapiens;Homo sapiens, UniProt Q01201;P19838 120-401;7-356)
RELB subunit;p52 subunit = biological target: T2, RELB subunit;p52 subunit (Homo sapiens;Homo sapiens, UniProt Q01201;Q00653 120-401;4-332)
T2 sequence 1: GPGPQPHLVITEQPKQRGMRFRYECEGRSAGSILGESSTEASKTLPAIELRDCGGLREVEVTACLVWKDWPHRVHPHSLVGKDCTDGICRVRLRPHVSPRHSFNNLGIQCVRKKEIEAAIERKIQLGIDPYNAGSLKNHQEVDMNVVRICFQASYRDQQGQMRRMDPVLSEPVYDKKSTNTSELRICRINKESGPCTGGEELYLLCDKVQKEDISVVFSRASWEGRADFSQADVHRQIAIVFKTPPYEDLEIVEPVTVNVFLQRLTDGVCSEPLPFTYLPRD
T2 sequence 2: T1 sequence

[3] = biological target: C-Rel subunit;p50 subunit (Homo sapiens;Homo sapiens, UniProt Q04864;P19838 1-285;7-356)
[4] = biological target: T3, C-Rel subunit;p52 subunit (Homo sapiens;Homo sapiens, UniProt Q04864;Q00653 1-285;4-332)
T3 sequence 1: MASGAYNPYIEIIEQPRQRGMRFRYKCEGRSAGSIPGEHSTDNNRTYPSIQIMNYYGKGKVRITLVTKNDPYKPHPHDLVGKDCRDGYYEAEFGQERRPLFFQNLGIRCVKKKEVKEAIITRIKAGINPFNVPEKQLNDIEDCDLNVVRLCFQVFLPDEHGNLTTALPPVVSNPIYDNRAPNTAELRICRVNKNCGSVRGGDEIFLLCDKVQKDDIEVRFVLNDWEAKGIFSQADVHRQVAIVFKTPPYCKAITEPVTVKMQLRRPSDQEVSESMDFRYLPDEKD
T3 sequence 2: T1 sequence

p50p50 homodimer, sequence (P19838 7-356): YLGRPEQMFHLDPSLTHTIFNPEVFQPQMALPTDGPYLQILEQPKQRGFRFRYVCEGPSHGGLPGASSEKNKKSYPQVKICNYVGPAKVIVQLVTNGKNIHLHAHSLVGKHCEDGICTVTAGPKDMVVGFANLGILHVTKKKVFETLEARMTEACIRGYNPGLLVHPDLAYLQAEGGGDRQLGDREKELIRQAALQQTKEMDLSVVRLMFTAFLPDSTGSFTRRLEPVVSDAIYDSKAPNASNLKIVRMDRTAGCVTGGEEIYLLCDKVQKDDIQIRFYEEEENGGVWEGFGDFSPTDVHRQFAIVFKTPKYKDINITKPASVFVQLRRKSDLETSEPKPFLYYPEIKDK
RELA (p65) subunit of heterodimer;p50 subunit, sequence (Q04206 1-307, chain 1 of 2): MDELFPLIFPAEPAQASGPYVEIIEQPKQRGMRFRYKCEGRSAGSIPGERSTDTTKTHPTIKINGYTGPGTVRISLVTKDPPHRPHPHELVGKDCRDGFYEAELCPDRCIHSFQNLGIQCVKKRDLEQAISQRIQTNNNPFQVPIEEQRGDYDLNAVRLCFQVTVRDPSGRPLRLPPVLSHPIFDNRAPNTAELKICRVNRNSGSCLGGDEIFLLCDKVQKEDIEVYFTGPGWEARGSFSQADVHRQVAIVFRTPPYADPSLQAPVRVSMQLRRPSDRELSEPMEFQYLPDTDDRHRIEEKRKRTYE
RELA (p65) subunit of heterodimer;p50 subunit, sequence (P19838 7-356, chain 2 of 2): as the sequence (P19838 7-356) above
RELARELA (p65 homodimer), sequence (Q04206 1-307): as the sequence (Q04206 1-307, chain 1 of 2) above

Sequence: GGAATACTCCC
- binding signal (RELARELA (p65 homodimer)): 0.714 z-score
- binding signal (p50p50 homodimer): 0.226 z-score
- binding signal (p52p52 homodimer): -0.025 z-score
- binding signal [1]: 0.507 z-score
- binding signal [2]: 0.124 z-score
- binding signal (RELB subunit;p50 subunit): 0.0318 z-score
- binding signal (RELB subunit;p52 subunit): -0.125 z-score
- binding signal [3]: 0.28 z-score
- binding signal [4]: 0.199 z-score

Sequence: AAAAGCACCCC
- binding signal (RELARELA (p65 homodimer)): -0.281 z-score
- binding signal (p50p50 homodimer): 0.833 z-score
- binding signal (p52p52 homodimer): 0.946 z-score
- binding signal [1]: 0.86 z-score
- binding signal [2]: 1.12 z-score
- binding signal (RELB subunit;p50 subunit): 0.711 z-score
- binding signal (RELB subunit;p52 subunit): 0.952 z-score
- binding signal [3]: 0.423 z-score
- binding signal [4]: 0.69 z-score

Sequence: CAATGGTTCCT
- binding signal (RELARELA (p65 homodimer)): 0.0242 z-score
- binding signal (p50p50 homodimer): -1.26 z-score
- binding signal (p52p52 homodimer): -0.536 z-score
- binding signal [1]: -0.894 z-score
- binding signal [2]: -0.883 z-score
- binding signal (RELB subunit;p50 subunit): -0.727 z-score
- binding signal (RELB subunit;p52 subunit): -0.56 z-score
- binding signal [3]: -0.994 z-score
- binding signal [4]: -0.857 z-score

Sequence: AAAATACCCCT
- binding signal (RELARELA (p65 homodimer)): 1.01 z-score
- binding signal (p50p50 homodimer): 1.41 z-score
- binding signal (p52p52 homodimer): 1.92 z-score
- binding signal [1]: 1.65 z-score
- binding signal [2]: 1.8 z-score
- binding signal (RELB subunit;p50 subunit): 1.63 z-score
- binding signal (RELB subunit;p52 subunit): 2.25 z-score
- binding signal [3]: 1.26 z-score
- binding signal [4]: 1.95 z-score

Sequence: CAGAGTATCCT
- binding signal (RELARELA (p65 homodimer)): -0.548 z-score
- binding signal (p50p50 homodimer): -1.79 z-score
- binding signal (p52p52 homodimer): -0.651 z-score
- binding signal [1]: -0.987 z-score
- binding signal [2]: -1 z-score
- binding signal (RELB subunit;p50 subunit): -1.11 z-score
- binding signal (RELB subunit;p52 subunit): -0.991 z-score
- binding signal [3]: -1.45 z-score
- binding signal [4]: -1 z-score

Sequence: AAAAGGTCCCC
- binding signal (RELARELA (p65 homodimer)): 0.121 z-score
- binding signal (p50p50 homodimer): 0.934 z-score
- binding signal (p52p52 homodimer): 0.86 z-score
- binding signal [1]: 0.799 z-score
- binding signal [2]: 0.753 z-score
- binding signal (RELB subunit;p50 subunit): 1.08 z-score
- binding signal (RELB subunit;p52 subunit): 0.995 z-score
- binding signal [3]: 0.454 z-score
- binding signal [4]: 0.594 z-score

Sequence: CGGTGGATCCC
- binding signal (RELARELA (p65 homodimer)): 0.0568 z-score
- binding signal (p50p50 homodimer): 0.42 z-score
- binding signal (p52p52 homodimer): 2.32 z-score
- binding signal [1]: 0.748 z-score
- binding signal [2]: 1.33 z-score
- binding signal (RELB subunit;p50 subunit): 0.911 z-score
- binding signal (RELB subunit;p52 subunit): 1.38 z-score
- binding signal [3]: 0.293 z-score
- binding signal [4]: 1.43 z-score

Sequence: AAGAGAGTCCT
- binding signal (RELARELA (p65 homodimer)): 0.889 z-score
- binding signal (p50p50 homodimer): -0.892 z-score
- binding signal (p52p52 homodimer): -0.435 z-score
- binding signal [1]: -0.32 z-score
- binding signal [2]: -0.676 z-score
- binding signal (RELB subunit;p50 subunit): -0.818 z-score
- binding signal (RELB subunit;p52 subunit): -0.673 z-score
- binding signal [3]: -0.59 z-score
- binding signal [4]: -0.442 z-score

Sequence: GGGTTGACCCT
- binding signal (RELARELA (p65 homodimer)): -0.0795 z-score
- binding signal (p50p50 homodimer): -0.785 z-score
- binding signal (p52p52 homodimer): -0.387 z-score
- binding signal [1]: -0.407 z-score
- binding signal [2]: -0.336 z-score
- binding signal (RELB subunit;p50 subunit): -0.554 z-score
- binding signal (RELB subunit;p52 subunit): -0.73 z-score
- binding signal [3]: -0.769 z-score
- binding signal [4]: -0.115 z-score

Sequence: AAGGGGCTCCT
- binding signal (RELARELA (p65 homodimer)): -0.668 z-score
- binding signal (p50p50 homodimer): 0.769 z-score
- binding signal (p52p52 homodimer): 0.959 z-score
- binding signal [1]: 0.032 z-score
- binding signal [2]: 0.753 z-score
- binding signal (RELB subunit;p50 subunit): 0.344 z-score
- binding signal (RELB subunit;p52 subunit): 0.791 z-score
- binding signal [3]: -0.103 z-score
- binding signal [4]: 0.392 z-score

Sequence: AAGGGCGTCCT
- binding signal (RELARELA (p65 homodimer)): -1.14 z-score
- binding signal (p50p50 homodimer): -1.28 z-score
- binding signal (p52p52 homodimer): -0.61 z-score
- binding signal [1]: -1.06 z-score
- binding signal [2]: -0.909 z-score
- binding signal (RELB subunit;p50 subunit): -0.994 z-score
- binding signal (RELB subunit;p52 subunit): -0.788 z-score
- binding signal [3]: -1.25 z-score
- binding signal [4]: -0.659 z-score

Sequence: CGGGTCCTCCC
- binding signal (RELARELA (p65 homodimer)): -0.107 z-score
- binding signal (p50p50 homodimer): -0.467 z-score
- binding signal (p52p52 homodimer): -0.154 z-score
- binding signal [1]: -0.451 z-score
- binding signal [2]: -0.038 z-score
- binding signal (RELB subunit;p50 subunit): -0.526 z-score
- binding signal (RELB subunit;p52 subunit): -0.335 z-score
- binding signal [3]: -0.324 z-score
- binding signal [4]: 0.0736 z-score

Sequence: AAGGTTATCCC
- binding signal (RELARELA (p65 homodimer)): -0.0178 z-score
- binding signal (p50p50 homodimer): -0.0329 z-score
- binding signal (p52p52 homodimer): 0.0211 z-score
- binding signal [1]: -0.139 z-score
- binding signal [2]: -0.074 z-score
- binding signal (RELB subunit;p50 subunit): -0.236 z-score
- binding signal (RELB subunit;p52 subunit): -0.173 z-score
- binding signal [3]: -0.0847 z-score
- binding signal [4]: -0.165 z-score

Sequence: GGATAAATCCC
- binding signal (RELARELA (p65 homodimer)): 0.859 z-score
- binding signal (p50p50 homodimer): 0.48 z-score
- binding signal (p52p52 homodimer): 0.567 z-score
- binding signal [1]: 0.64 z-score
- binding signal [2]: 0.582 z-score
- binding signal (RELB subunit;p50 subunit): 0.489 z-score
- binding signal (RELB subunit;p52 subunit): 0.482 z-score
- binding signal [3]: 0.867 z-score
- binding signal [4]: 0.396 z-score

Sequence: CAAATGCCCCT
- binding signal (RELARELA (p65 homodimer)): 0.347 z-score
- binding signal (p50p50 homodimer): 1.15 z-score
- binding signal (p52p52 homodimer): 1.14 z-score
- binding signal [1]: 1.2 z-score
- binding signal [2]: 1.19 z-score
- binding signal (RELB subunit;p50 subunit): 1.21 z-score
- binding signal (RELB subunit;p52 subunit): 1.47 z-score
- binding signal [3]: 0.882 z-score
- binding signal [4]: 1.38 z-score

Reference: PMC3218832
